This note sets out measurements from PubChem BioAssay AID624133 (Broad Institute, 2012).

The whole screen tested about 1,600 compounds, of which about 1,300 (81%) were called active. How the calls were made is not given here. So high a share suggests a set chosen from earlier hits. The list is a sample of the results. Potency and affinity values are given separately.

A short description of this assay: control 3'UTR Renilla luciferase suppression, dose response, counter-screen for Shn3 inhibitor project, cell-based, Clone20-Shn3RL, cherry-picked (AID 624133).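 Further: 0% = neutral control wells and -100% = positive control wells.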 The conditions noted are these: Clone20-Shn3RL cells, Renilla luciferase luminescence, 24 h; at 35 µM (top of the series) unless noted. For orientation: A counterscreen serves to expose hits that act by an unwanted route or on another target.
As to `CCn1nnc2cc(C(=O)Nc3cc(Cl)ccc3C)ccc21`, the activity change, negative = inhibition was -11.1%. The same measure for `CCOC(=O)c1c(C)[nH]c(C(=O)COC(=O)[C@H](C)N2C(=O)C3CCCCC3C2=O)c1C` (stereo not given in full): -5%; for `O=C(Nc1cccc(-c2ccc(N3CCCCC3)nn2)c1)C(F)(F)F`: -50%. Under `Nc1c(Br)cc2c(c1Br)C(O)c1ccccc1-2` (stereo not given) stands 22.2%. Regarding `CCCOc1ccc2oc(=O)c3c(c2c1)CCCN3C(=O)CN1CCN(c2ncccn2)CC1`, the activity change, negative = inhibition was 133%. Under `COc1ccc(CN(C(=O)CSc2nnc(-c3ccc(F)cc3)o2)c2ccc(F)cc2)cc1` stands 16.7%.

Consider `CSc1cccc(NS(=O)(=O)c2ccc3c(c2)CCN3C(C)=O)c1`, for which the activity change, negative = inhibition came out at 400%.

As for `COc1cc(SC)ccc1C(=O)Nc1nc2ccccc2[nH]1`, the activity change, negative = inhibition was -90%. The same measure for `Cc1cccc(CSc2cccc3cccnc23)c1`: 49.1%; for `O=C(NCc1ccccc1C(F)(F)F)c1cccc2c1C(=O)c1ccc(N3CCC(N4CCCCC4)CC3)cc1S2(=O)=O`: -33.6%. The same measure for `CC(C)n1c(/C=C/[C@@H](O)C[C@@H](O)CC(=O)O)c(-c2ccc(F)cc2)c2ccccc21`: -100%. Under `O=c1cc(-c2ccc(O)cc2)oc2ccc3ccccc3c12` stands 91.7%. Consider `Cn1cc([N+](=O)[O-])c(C(=O)Nc2sc3c(c2C#N)CCC3)n1`, for which the activity change, negative = inhibition was -10.8%. Under `O=C(COC(=O)/C=C/c1ccc(OC(F)F)cc1)Nc1ccc2[nH]c(=O)[nH]c2c1` stands -21.3%. Under `O=C(Nc1nc2cc3c(cc2s1)OCCO3)C1=COCCO1` stands 45.8%.

Take `Cc1cccc(-c2noc(CN(C(=O)C(c3ccccc3)c3ccccc3)C(C)C)n2)c1`: the activity change, negative = inhibition was -29.9%. The same measure for `CC1=NOC(=O)/C1=C\c1ccc(-c2ccccc2Br)o1`: 35.7%; for `COc1ccc(NS(=O)(=O)c2ccc3ccccc3c2)c2ncccc12`: 293%.

Regarding `Cc1nc2scc(C)n2c(=O)c1S(=O)(=O)Nc1ccc(N2CCOCC2)c(Cl)c1`, the activity change, negative = inhibition was 62.5%. Under `Nc1nnc(SCC(=O)Nc2ccc(N3CCOCC3)cc2)s1` stands 45.8%; under `CCOc1cc(/C=C2\C(=O)ON=C2C)ccc1OCc1ccccc1`, -100%; under `O=C(Nc1ccc(Cl)cc1)Nc1ccc(N2CCCC2)c(S(=O)(=O)Nc2ccccc2Cl)c1`, -17.1% [at 16 µM]. The same measure for `COc1ccc(CNC(=O)C(c2ccc(C)cc2)N(Cc2cccs2)C(=O)c2ccc3c(c2)OCCO3)cc1` (stereo not given): 50%; for `COc1ccc(CCNC(=O)CCC(=O)N2CCOc3ccc(Cl)cc32)cc1OC`: -107%; for `CCc1ccc(OCCNc2cc(N3CCNC(C)C3)ccc2[N+](=O)[O-])cc1` (stereo not given): -83.3%. Under `O=S(=O)(c1ccc(Cl)cc1)n1ccc2cccnc21` stands 6.94%; under `Cc1ccc(C)c(S(=O)(=O)Nc2ccc(-n3cnnn3)cc2)c1`, 276%; under `COc1ccc(C(=O)OCC(=O)Nc2ccc3[nH]c(=O)[nH]c3c2)cc1`, 62.5%. For the molecule `Cc1ccccc1NC(=O)CSc1nc2ccccc2c(=O)n1C`, the activity change, negative = inhibition is 10%. The same measure for `COc1ccc(N2C(=O)C(CC(=O)Nc3ccccc3)N(Cc3ccc(OC)c(OC)c3)C2=O)cc1` (stereo not given): 84.7%; for `CCCCC[C@H]1CN(Cc2ccc(OC)cc2)C(=O)[C@@H]1CC(=O)NCc1ccccc1`: 196%; for `COCCn1c(C)cc(C2=NNC(=NC3CC3)SC2)c1C`: 10%. The same measure for `Cc1ccc(S(=O)(=O)Nc2cccc3ncccc23)s1`: -66.7%; for `COc1ccc(NS(=O)(=O)c2ccc(OC)c(N(C)S(=O)(=O)c3ccc(Cl)cc3)c2)cc1`: -58.3%. Under `Cc1nc(SCC(=O)Nc2nc3ccccc3s2)c(C#N)c(C)c1C` stands -8.33%; under `Cc1ccc(NC(=O)c2cc3ccccc3oc2=O)cc1S(=O)(=O)N(C)C`, 45.2%. Turning to `Cc1cccc(C)c1NC(=O)CN(C)C(=O)c1cc(S(=O)(=O)N(C)C)ccc1N1CCCC1`, the activity change, negative = inhibition came to 41.7%. The same measure for `Cc1nc2ncnn2c(C)c1Cc1cccc(F)c1`: 25%; for `Cn1cc(CN(CCO)Cc2cccs2)c(-c2cccc(Cl)c2)n1`: 16.7%.

For `COc1ccc(C(=O)Cn2c(C(=O)/C=C/c3ccccc3)nc3ccccc32)cc1`, the activity change, negative = inhibition worked out at 170%. Under `COc1ccc(OCc2cccc(C(=O)O)c2)cc1` stands 107%; under `O=C(O)c1cccc(COc2ccccc2Cl)c1`, -10%; under `Oc1c(C(c2cccs2)N2CCC3(CC2)OCCO3)sc2ncnn12` (stereo not given), 151%.

Turning to `COC(=O)[C@@]12CCCN1[C@H](c1ccc(-c3ccc(OC)cc3)cc1)[C@@H]1C(=O)N(C)C(=O)[C@@H]12`, the activity change, negative = inhibition was found to be 47.2%. The same measure for `CCN1C(=O)[C@H]2[C@@H](c3ccc(-c4ccc(OC)cc4)cc3)N3CCC[C@@]3(C(=O)OC)[C@H]2C1=O`: -39.3%; for `CCCCN1CC(COCc2ccccc2)Oc2cccc(Oc3cc(C)c(C)c(C)c3)c2S1(=O)=O` (stereo not given): 300%; for `CCCCN1CC(COCc2ccccc2)Oc2cccc(Oc3ccc(C)cc3)c2S1(=O)=O` (stereo not given): 130%. Under `COC(=O)c1ccccc1NC(=S)N(Cc1ccc2c(c1)OCO2)Cc1cc2cc(OC)ccc2[nH]c1=O` stands 200%. The same measure for `O=C1S/C(=C\c2ccc(N3CCOCC3)o2)C(=O)N1Cc1c(F)cccc1Cl`: 400%; for `Cc1cc(C)n(-c2cc(-n3nc(C)cc3C)ncn2)n1`: 2.38%; for `C[C@@H]1CN([C@H](C)CO)C(=O)c2cc(Br)cnc2O[C@H]1CN(C)C(=O)Cc1ccncc1`: 83.3%. On to `CN1OC[C@@H]2CN[C@H](c3ccc(-c4cc5ccccc5o4)cc3)C[C@@H]21`, for which the activity change, negative = inhibition is -25%. The same measure for `CN(CC(=O)Nc1cc(S(=O)(=O)N2CCCC2)ccc1Cl)Cc1ccc2c(c1)OCO2`: 87.5%. Under `CC(C)(C)OC(=O)NCc1ccc(CNC(=O)c2nc[nH]c2C(=O)NCc2ccc(CNC(=O)OC(C)(C)C)cc2)cc1` stands 208%. The same measure for `Cc1ccc(-n2cc(CNCCCn3ccnc3C)c(-c3ccc(F)cc3)n2)cc1`: -91.7%. In the case of `COC(=O)c1cn(NC(=O)c2cc([N+](=O)[O-])ccc2F)c(=O)c2ccccc12`, the activity change, negative = inhibition was found to be 354%.

For the molecule `CC(C)c1ccc(Oc2cccc3c2S(=O)(=O)N(C2CCCC2)CC(COCc2ccccc2)O3)cc1` (stereo not given), the activity change, negative = inhibition amounted to 273%.

Take `Cn1cccc1Cc1nnc(SCC(=O)NCCc2ccccc2)n1-c1ccc(F)cc1`: the activity change, negative = inhibition turned out to be 275%. Under `CCN(CC)S(=O)(=O)c1ccc(N(C)Cc2cccc(OC)c2OC)nc1` stands -40%; under `CCOC(=O)c1ccc(NC(=O)c2nc[nH]c2C(=O)NCCNC(=O)c2[nH]cnc2C(=O)Nc2ccc(C(=O)OCC)cc2)cc1`, 47.9%; under `Cc1cccc2c(C(=O)N3CCN(c4ccccn4)CC3)cc(-c3cccc(Br)c3)nc12`, -100%. With `COc1ccccc1N1CCN(c2ncc(C(=O)N3CCN(c4cccc(Cl)c4)CC3)c3ccccc23)CC1`, the activity change, negative = inhibition worked out at 66.7%.

As for `CCOc1cc(C)c(S(=O)(=O)Nc2ccc3cn[nH]c3c2)cc1C`, the activity change, negative = inhibition is 0%. On to `Cc1ccc(NC(=O)C2CCCN(S(=O)(=O)c3c(C)noc3C)C2)cc1` (stereo not given), for which the activity change, negative = inhibition was -19.4%. Under `COc1ccc(C(=O)NCCN(C)C)c2nc3ccccc3cc12` stands 66.5%; under `COc1ccccc1/C=C1\CCCC2=C1Nc1nnnn1C2c1ccccc1OC` (stereo not given), -110%. `CCn1c(C)cc(C(=O)COC(=O)c2ccccc2[N+](=O)[O-])c1C`: the activity change, negative = inhibition is -13.6%.

For the molecule `COc1ccc(-c2nsc3c(N4CCCCC4C)ncnc23)cc1` (stereo not given), the activity change, negative = inhibition is -16.7%. In the case of `O=C(CN1C(=O)C2CCCCC2C1=O)NC1CCCc2ccccc21` (stereo not given), the activity change, negative = inhibition is -10%. As for `C[C@@H]1CN([C@@H](C)CO)C(=O)c2cc(NC(=O)Nc3ccc(F)cc3)ccc2O[C@@H]1CN(C)Cc1ccc(Oc2ccccc2)cc1`, the activity change, negative = inhibition was -20.8%. Under `C[C@@H]1CCCCO[C@H](CN(C)Cc2ccccc2)[C@@H](C)CN([C@H](C)CO)C(=O)c2cc(NC(=O)c3ccccc3)ccc2O1` stands 33.3%; under `CN(Cc1ccccc1)C(=O)c1cccc(NC(=O)Cc2ccc([N+](=O)[O-])cc2)c1`, 230%; under `COc1ccc2c(CC(=O)OCC(=O)N(C)c3c(N)n(Cc4ccccc4)c(=O)[nH]c3=O)coc2c1`, -12.5%. The same measure for `CC(Oc1ccc(F)cc1)C(=O)N(CCC1=CCCCC1)c1c(N)n(Cc2ccccc2)c(=O)[nH]c1=O` (stereo not given): -25%; for `COc1ccc(CN2CCC(C(=O)Nc3ccc(Oc4cccnc4)cc3)CC2)c(C)c1C`: -75%; for `CC(C)(C)C(=O)Nc1cc(S(=O)(=O)N2CCCCC2)ccc1N1CCCCC1`: 50%. The same measure for `COc1cccc(-c2nc(NC3CCCC3)c3ccccc3n2)c1O`: -22.7%; for `COc1ccc(-n2ncc3c(N4CCCCC4)ncnc32)cc1`: -75%; for `CCn1cc(CNCc2cn(-c3ccccc3C)nc2-c2ccc(OC)c(F)c2)cn1`: 150%. `Cc1ccc(C(=O)Nc2cnc3ccccc3c2)cc1`: the activity change, negative = inhibition is 90%.

On to `CC(=O)c1cccc(NS(=O)(=O)c2ccc(-c3cnc(C4CC4)o3)cc2)c1`, for which the activity change, negative = inhibition came to 8.33%. Under `Cc1cccc(NS(=O)(=O)c2ccc(C3CCCCC3)cc2)c1` stands 0%; under `CCOC(=O)c1[nH]c(C)c(/C(O)=C2\C(=O)C(=O)N(CCCN3CCOCC3)C2c2cccs2)c1C` (stereo not given), 70%. Regarding `O=C(CSc1nnc(Nc2ccccc2)s1)NC1CCS(=O)(=O)C1` (stereo not given), the activity change, negative = inhibition amounted to 20.8%. The same measure for `CCOC(=O)c1cn(CC(=O)Nc2cccc(Cl)c2C)nn1`: 16.7%; for `CCOC(=O)Cn1c(S(=O)(=O)Cc2ccccc2Cl)nc(-c2ccccc2)c1-c1ccccc1`: 110%; for `CC1(C)CC(=O)c2c(nc(SCC(=O)Nc3nsc(-c4ccccc4)n3)c(C#N)c2-c2ccccc2)C1`: 16.7%. The same measure for `Cc1cccc(C(=O)Nc2ccc(C(=O)/C=C/c3ccncc3)cc2)c1`: -100%.

Regarding `CCCCN1CC(COCc2ccccc2)Oc2cccc(Oc3ccc(C(C)C)cc3)c2S1(=O)=O` (stereo not given), the activity change, negative = inhibition was found to be 37.5%.

In the case of `OCCNc1nc(Nc2ccc(Cl)cc2)nc(N2CCCC2)n1`, the activity change, negative = inhibition was -11.7%.

Regarding `OCCCNc1nccc(-c2cc(Nc3cccc(Cl)c3)ncn2)n1`, the activity change, negative = inhibition was -50%. Consider `Cc1cc(O)c(C(C)C)cc1C1(c2cc(C(C)C)c(O)cc2C)OC(=O)c2ccccc21`, for which the activity change, negative = inhibition was 0%.

On to `O=C(NCCc1ccccc1)c1ccc2c(c1)OCCCO2`, for which the activity change, negative = inhibition was 22.2%. As to `Cc1ccccc1C(=O)N1CCN(c2ccc(NC(=O)c3ccc4c(c3)OCCO4)cc2)CC1`, the activity change, negative = inhibition is -103%. Consider `Cc1onc(-c2c(Cl)cccc2Cl)c1C(=O)N[C@@H]1C(=O)N2[C@@H]1SC(C)(C)[C@@H]2C(=O)O`, for which the activity change, negative = inhibition is 25%.
